Experimental data from PubChem BioAssay (NCATS).
Results filed as inconclusive are left out. Activity calls are given as the source filed them. Calls come from the whole dose curve; as a rule, active = well fitted inhibition curve with a large enough effect; inconclusive = small, poorly fitted or top-dose-only effect; inactive = flat fitted curve, though single readings scatter.

Assays:
Experiment in all cases: qHTS profiling for inhibitors of Plasmodium falciparum proliferation (AID 504749); note: nearly all actives have a fitted effect of over 60% in size
Conditions in all cases: P. falciparum in erythrocytes, SYBR Green DNA, 72 h; series mostly up to 28.7 µM
CP265 = tested on: CP265
Outline: (§1)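 P. falciparum-infected erythrocytes (0.3% parasitemia, 2.5% hematocrit) incubated with compound 72 h at 37 C, 5% CO2. Parasite DNA detected by SYBR Green after lysis, overnight at room temperature; normalised to 0.29 uM artemisinin and DMSO.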

CP266 = tested on: CP266
Outline: as §1

CP268 = tested on: CP268
Outline: as §1

CP269 = tested on: CP269
Outline: as §1

CP286 = tested on: CP286
Outline: as §1

CP291 = tested on: CP291
Outline: as §1

CP297 = tested on: CP297
Outline: as §1

CP305 = tested on: CP305
Outline: as §1

CP315 = tested on: CP315
Outline: as §1

CP325 = tested on: CP325
Outline: as §1

CP329 = tested on: CP329
Outline: as §1

CP335 = tested on: CP335
Outline: as §1

DFO2036 = tested on: DFO2036
Outline: as §1

DIV14 = tested on: DIV14
Outline: as §1

DIV17 = tested on: DIV17
Outline: as §1

DIV30 = tested on: DIV30
Outline: as §1

Dd2 = tested on: Dd2
Outline: as §1

ECU = tested on: ECU
Outline: as §1

FAB9 = tested on: FAB9
Outline: as §1

GB4 = tested on: GB4
Outline: as §1

HB3 = tested on: HB3
Outline: as §1

ICS = tested on: ICS
Outline: as §1

JCK = tested on: JCK
Outline: as §1

N140 = tested on: N140
Outline: as §1

P93_24 = tested on: P93_24
Outline: as §1

P94_40 = tested on: P94_40
Outline: as §1

PAD = tested on: PAD
Outline: as §1

PC15 = tested on: PC15
Outline: as §1

PC26 = tested on: PC26
Outline: as §1

PC49 = tested on: PC49
Outline: as §1

SC27B = tested on: SC27B
Outline: as §1

TAB109 = tested on: TAB109
Outline: as §1

TAB113 = tested on: TAB113
Outline: as §1

TAB165 = tested on: TAB165
Outline: as §1

W2 = tested on: W2
Outline: as §1

Measured: Potency

C[C@H](O)[C@@H]1C(=O)N2C(C(=O)O)=C(SCCN=CN)C[C@@H]12
inactive: CP265 | CP266 | CP268 | CP269 | CP286 | CP291 | CP297 | CP305 | CP315 | CP325 | CP329 | CP335 | DFO2036 | DIV14 | DIV17 | DIV30 | Dd2 | ECU | FAB9 | GB4 | HB3 | ICS | JCK | N140 | P93_24 | P94_40 | PAD | PC15 | PC26 | PC49 | SC27B | TAB109 | TAB113 | TAB165 | W2
